Measurements: PubChem BioAssay (Tox21)
Where “and” joins values, the source holds several entries; their conditions need not be identical. Equal values may be shown once. Records with an inconclusive call do not appear. A call without a number means that no potency is given here. Some structures have more than one record in an assay (separate samples or runs), and their calls can disagree. Calls of active or inactive are those of the source. Unless noted, calls come from the whole dose curve.

How the values were obtained:
[1] = Nuclear factor erythroid 2-related factor 2/antioxidant responsive element (Nrf2/ARE) small molecule agonists: qHTS cell viability counter screen in human keratinocytes (AID 1919968; active = well fitted curve in the direction sought with a large enough effect in the repeat runs; an effect the other way counts as inactive or inconclusive; note: nearly all actives have a fitted effect of over 55% in size; note: potency is the fitted concentration of half-maximal effect)
In short: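 Cells of the KeratinoSens line were plated at 1,500 per well and left for 5 h before compound transfer from DMSO stocks. After a 23 h incubation (37 C, 5% CO2), CellTiter-Fluor was added. Signal was taken as fluorescence intensity 1 h later.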

[2] = Nuclear factor erythroid 2-related factor 2/antioxidant responsive element (Nrf2/ARE) small molecule agonists: luciferase reporter gene qHTS assay in human keratinocytes (AID 1919969); note: nearly all actives have a fitted effect of over 35% in size; note: potency is the fitted concentration of half-maximal effect
[3] = target: Gonadotropin-releasing hormone receptor (Homo sapiens) (UniProt P30968); test: Human gonadotropin-releasing hormone receptor (GnRHR) small molecule agonists, calcium flux assay in GnRHR-HEK293 cells (AID 1920063); note: nearly all actives have a fitted effect of over 35% in size
In short: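 Compounds dissolved in DMSO are pin-transferred onto dye-loaded GnRHR-HEK293 cells, which were seeded 18 h before at 37 C/5% CO2. Calcium signal is read as fluorescence intensity at 1 s intervals for 3 min.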

[4] = target: KiSS-1 receptor (Homo sapiens) (UniProt Q969F8); test: Human kisspeptin (KISS1R) small molecule agonists, calcium flux assay in KISS1R-HEK293 cells (AID 1920064; active = well fitted curve in the direction sought with a large enough effect in the repeat runs; an effect the other way counts as inactive or inconclusive)
In short: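 Cell line: HEK293, stable human KISS1R. Dye loading 1 h at 37 C after 18 h culture. Read: kinetic fluorescence, 480/540 nm, 3 min at 1 s intervals.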

[5] = G protein-coupled receptor (GPCR) small molecule agonists, calcium flux assay: HEK293 wild type cell line counter screen (AID 1920065)
In short: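 Tox21 10K compounds, 15 concentrations each in triplicate, pin-transferred in DMSO onto dye-loaded cells; kinetic read at 480/540 nm for 3 min, 1 s intervals.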

[6] = p53 small molecule agonists, cell-based qHTS assay with human liver microsomes (AID 1963577)
In short: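 Compounds act here after metabolic activation: human liver microsomes and NADPH, both at 0.5 mg/mL final, were co-added to p53RE-bla cells. Incubation ran 16 h at 37 C, followed by LiveBLAzer detection.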

[7] = p53 small molecule agonists, cell-based qHTS assay with rat liver microsomes (AID 1963578)
In short: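 Read-out is beta-lactamase reporter fluorescence (LiveBLAzer, 2 h, room temperature, dark) in p53RE-bla cells treated 16 h at 37 C with compound, rat liver microsomes and NADPH, both 0.5 mg/mL final.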

[8] = p53 small molecule agonists, cell-based qHTS assay with human liver microsomes: qHTS cell viability counter screen (AID 1963579); note: nearly all actives have a fitted effect of over 45% in size
In short: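 Cells carrying the p53 response-element beta-lactamase reporter are treated for 16 h at 37 C with test compounds in the presence of human liver microsomes and NADPH (both 0.5 mg/mL final); ATP-based CellTiter-Glo luminescence then reports viability.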

[9] = p53 small molecule agonists, cell-based qHTS assay with rat liver microsomes: qHTS cell viability counter screen (AID 1963580); note: nearly all actives have a fitted effect of over 45% in size
In short: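 Cytotoxicity counter screen: intracellular ATP read by CellTiter-Glo luminescence in the p53 reporter wells. HCT-116 p53RE-bla cells were treated for 16 h at 37 C alongside rat liver microsomes and NADPH, each 0.5 mg/mL final.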

[10] = p53 small molecule agonists, cell-based qHTS assay: qHTS cell viability counter screen (AID 1963581); note: nearly all actives have a fitted effect of over 45% in size
In short: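 ATP content measured by luminescence in HCT-116 p53RE-bla cells treated 16 h at 37 C, same wells as the reporter screen.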

[11] = p53 small molecule agonists, cell-based qHTS assay (AID 1963582; active = well fitted activation curve with a large enough effect in the signal ratio in the repeat runs, not every such curve was filed as active; the % refers to the signal ratio)
In short: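 16 h compound exposure (37 C) of p53 response element–bla cells, preceded by 5 h recovery at 37 C/5% CO2; read-out via LiveBLAzer B/G FRET substrate, 2 h RT, fluorescence intensity.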

[12] = target: 5-hydroxytryptamine receptor 2A (Homo sapiens) (UniProt P28223); test: 5-hydroxytryptamine receptor 2A (HTR2A) small molecule antagonists, cell-based qHTS assay (AID 1963586); note: nearly all actives have a fitted effect of over 45% in size
In short: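 CHO cells stably expressing human HTR2A were plated for 18 h at 37 C, then loaded with calcium dye for 1 h. Compounds were preincubated 5 min at room temperature before DOI (4 nM solution) was added. Kinetic fluorescence was read for 3 min.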

[13] = target: 5-hydroxytryptamine receptor 2A (Homo sapiens) (UniProt P28223); test: 5-hydroxytryptamine receptor 2A (HTR2A) small molecule agonists, cell-based qHTS assay (AID 1963587); note: nearly all actives have a fitted effect of over 30% in size
In short: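 Kinetic calcium-flux fluorescence (2 min, 1 sec intervals) after compound addition in agonist mode. HTR2A-CHO cells were cultured 18 h, then dye-loaded 1 h at 37 C.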

[14] = target: Muscarinic acetylcholine receptor M1 (Homo sapiens) (UniProt P11229); test: Cholinergic receptor muscarinic 1 (CHRM1) small molecule antagonists, cell-based qHTS assay (AID 1963588); note: nearly all actives have a fitted effect of over 40% in size; note: potency is the fitted concentration of half-maximal effect
In short: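 Compounds were tested at 15 concentrations in three independent runs. Dye-loaded CHRM1-CHO cells were exposed 5 min at room temperature before stimulation by acetylcholine added at 50nM. Intracellular calcium was read kinetically on FDSS for 3 min.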

[15] = target: Muscarinic acetylcholine receptor M1 (Homo sapiens) (UniProt P11229); test: Cholinergic receptor muscarinic 1 (CHRM1) small molecule agonists, cell-based qHTS assay (AID 1963589); note: nearly all actives have a fitted effect of over 35% in size
In short: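 Homogeneous fluorescence calcium flux, agonist mode. Human M1-expressing CHO cells; compound dosed at 15 concentrations, three independent runs; signal sampled every 1 sec.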

[16] = cAMP Responsive Elements (CRE) small molecule agonists, cell-based qHTS assay (AID 1963590)
In short: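 HEK 293T cells stably bearing CRE-bla were plated at 2,000 cells per well and rested 18 h. Compounds, positive controls or DMSO were added for 3 h at 37 C. LiveBLAzer B/G substrate was then loaded for 2 h at room temperature.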

[17] = target: Beta-2 adrenergic receptor (Homo sapiens) (UniProt P07550); test: Adrenergic beta2 receptor (ADRB2) small molecule antagonists, cell-based qHTS assay (AID 1963592); note: series mostly up to about 92 µM; nearly all actives have a fitted effect of over 50% in size
In short: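 Assay format: CHO-ADRB2 cells, 18-20hr seeding at 37C/5% CO2, then compound plus 1nM isoproterenol agonist mix for 0.5hr RT. Homogeneous time-resolved fluorescence cAMP detection after 1hr, expressed as 665/615 nm ratio.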

[18] = target: D(2) dopamine receptor (Homo sapiens) (UniProt P14416); test: Dopamine D2 receptor (DRD2) small molecule agonists, cell-based qHTS assay (AID 1963594); note: nearly all actives have a fitted effect of over 35% in size
In short: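 cAMP accumulation in DRD2-HEK293 cells measured by HTRF after 1 h detection; compounds added 10 min before NKH477 (200nM […]) forskolin-analogue stimulation, 30 min at room temperature, with Ro20-1724 present at 0.1 mM final.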

[19] = target: D(2) dopamine receptor (Homo sapiens) (UniProt P14416); test: Dopamine D2 receptor (DRD2) small molecule antagonists, cell-based qHTS assay (AID 1963595; active = well fitted inhibition curve with a large enough effect in the signal ratio in the repeat runs, with a control signal flat; the % refers to the signal ratio)
In short: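 HEK293 cells stably expressing DRD2 were preincubated with 0.1 mM Ro20-1724, then with compound for 10 min at room temperature. Cells were stimulated with 200 nM NKH477 plus 12 nM quinpirole for 30 min, and cAMP was read by HTRF.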

[20] = cAMP Responsive Elements (CRE) small molecule antagonists, cell-based qHTS assay (AID 1963591; active = well fitted inhibition curve with a large enough effect in the signal ratio in the repeat runs, not every such curve was filed as active; the % refers to the signal ratio)
In short: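 First, CRE-bla HEK293T cells settled 18 h at 37 C. Next, compound and 0.25 uM final NKH477 were applied for 3 h. Last, LiveBLAzer B/G substrate was loaded for 2 h at room temperature.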

Sequence of Muscarinic acetylcholine receptor M1 (Homo sapiens) (P11229 whole entry, looked up): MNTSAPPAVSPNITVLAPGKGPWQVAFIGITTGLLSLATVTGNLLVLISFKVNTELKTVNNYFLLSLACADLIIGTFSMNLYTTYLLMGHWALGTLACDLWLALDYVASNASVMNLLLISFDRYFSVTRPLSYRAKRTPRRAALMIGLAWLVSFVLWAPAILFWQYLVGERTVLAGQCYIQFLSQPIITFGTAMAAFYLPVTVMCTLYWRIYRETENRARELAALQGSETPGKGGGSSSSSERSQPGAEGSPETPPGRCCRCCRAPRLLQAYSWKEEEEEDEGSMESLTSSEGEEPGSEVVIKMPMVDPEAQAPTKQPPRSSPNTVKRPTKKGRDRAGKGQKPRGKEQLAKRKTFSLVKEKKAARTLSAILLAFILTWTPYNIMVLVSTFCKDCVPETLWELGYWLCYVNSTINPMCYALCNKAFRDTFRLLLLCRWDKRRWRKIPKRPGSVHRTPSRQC
Sequence of Beta-2 adrenergic receptor (Homo sapiens) (P07550 whole entry, looked up): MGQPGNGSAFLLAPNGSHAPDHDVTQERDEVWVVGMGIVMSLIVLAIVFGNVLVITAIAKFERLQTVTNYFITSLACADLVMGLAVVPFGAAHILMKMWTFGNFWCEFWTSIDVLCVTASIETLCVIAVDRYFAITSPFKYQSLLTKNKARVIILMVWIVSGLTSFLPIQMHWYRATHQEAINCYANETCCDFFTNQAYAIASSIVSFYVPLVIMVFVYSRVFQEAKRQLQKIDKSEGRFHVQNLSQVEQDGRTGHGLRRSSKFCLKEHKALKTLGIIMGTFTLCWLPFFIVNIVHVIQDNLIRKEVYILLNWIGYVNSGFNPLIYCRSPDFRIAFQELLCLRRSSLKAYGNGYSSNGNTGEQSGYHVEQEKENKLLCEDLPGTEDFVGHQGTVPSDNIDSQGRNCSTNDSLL
Sequence of KiSS-1 receptor (Homo sapiens) (Q969F8 whole entry, looked up): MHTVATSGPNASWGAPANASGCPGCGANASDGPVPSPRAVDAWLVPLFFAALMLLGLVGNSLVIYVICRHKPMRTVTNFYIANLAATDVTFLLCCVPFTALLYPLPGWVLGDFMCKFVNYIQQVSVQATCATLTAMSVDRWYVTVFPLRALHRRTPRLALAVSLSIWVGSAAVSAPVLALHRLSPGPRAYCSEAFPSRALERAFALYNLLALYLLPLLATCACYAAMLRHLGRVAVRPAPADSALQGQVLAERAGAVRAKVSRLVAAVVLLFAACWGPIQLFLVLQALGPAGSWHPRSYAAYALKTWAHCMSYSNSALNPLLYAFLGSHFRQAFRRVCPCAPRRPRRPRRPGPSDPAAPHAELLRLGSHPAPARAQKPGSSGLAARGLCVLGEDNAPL
Sequence of 5-hydroxytryptamine receptor 2A (Homo sapiens) (P28223 whole entry, looked up): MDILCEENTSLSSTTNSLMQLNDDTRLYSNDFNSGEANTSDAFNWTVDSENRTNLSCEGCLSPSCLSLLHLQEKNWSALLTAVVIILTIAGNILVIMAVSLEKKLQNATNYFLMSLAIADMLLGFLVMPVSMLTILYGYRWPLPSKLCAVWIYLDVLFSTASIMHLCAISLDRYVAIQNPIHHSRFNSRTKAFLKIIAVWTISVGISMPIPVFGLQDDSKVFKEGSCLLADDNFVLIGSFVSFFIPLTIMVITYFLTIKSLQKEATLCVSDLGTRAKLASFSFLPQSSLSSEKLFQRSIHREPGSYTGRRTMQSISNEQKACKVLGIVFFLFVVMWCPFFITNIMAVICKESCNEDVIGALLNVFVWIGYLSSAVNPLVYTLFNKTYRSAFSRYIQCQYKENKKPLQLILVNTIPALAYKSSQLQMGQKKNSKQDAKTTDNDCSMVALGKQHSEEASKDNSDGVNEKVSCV
Sequence of D(2) dopamine receptor (Homo sapiens) (P14416 whole entry, looked up): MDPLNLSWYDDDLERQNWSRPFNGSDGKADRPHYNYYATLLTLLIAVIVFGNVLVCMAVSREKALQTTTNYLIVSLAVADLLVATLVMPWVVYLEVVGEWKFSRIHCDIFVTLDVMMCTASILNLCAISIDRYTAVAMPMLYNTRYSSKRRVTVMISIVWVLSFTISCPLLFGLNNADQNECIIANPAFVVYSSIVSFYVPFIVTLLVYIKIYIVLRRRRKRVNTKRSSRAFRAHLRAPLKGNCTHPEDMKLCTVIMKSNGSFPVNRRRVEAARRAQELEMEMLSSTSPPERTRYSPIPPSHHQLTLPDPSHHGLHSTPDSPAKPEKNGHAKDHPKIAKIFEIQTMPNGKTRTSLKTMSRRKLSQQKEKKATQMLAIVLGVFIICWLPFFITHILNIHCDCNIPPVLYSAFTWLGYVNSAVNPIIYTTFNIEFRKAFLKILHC
Sequence of Gonadotropin-releasing hormone receptor (Homo sapiens) (P30968 whole entry, looked up): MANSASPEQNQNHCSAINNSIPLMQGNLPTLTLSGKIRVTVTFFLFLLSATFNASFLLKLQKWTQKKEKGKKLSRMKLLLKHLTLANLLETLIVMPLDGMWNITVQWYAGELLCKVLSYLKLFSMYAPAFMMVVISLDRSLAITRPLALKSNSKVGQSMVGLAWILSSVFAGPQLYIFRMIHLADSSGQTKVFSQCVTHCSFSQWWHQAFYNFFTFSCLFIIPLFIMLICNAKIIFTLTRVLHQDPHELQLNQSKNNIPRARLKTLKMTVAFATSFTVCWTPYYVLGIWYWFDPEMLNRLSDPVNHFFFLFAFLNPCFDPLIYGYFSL

Structure (SMILES) | Potency [1] | Potency [2] | Potency [3] | Potency [4] | Potency [5] | Potency [6] | Potency [7] | Potency [8] | Potency [9] | Potency [10] | Potency [11] | Potency [12] | Potency [13] | Potency [14] | Potency [15] | Potency [16] | Potency [17] | Potency [18] | Potency [19] | Potency [20]
O=NN1CCCC1 | 14.3 µM (active) and inactive | inactive | inactive | inactive | inactive | inactive | inactive | inactive | inactive | inactive | inactive | inactive | inactive | inactive | inactive | inactive | inactive | inactive | inactive | 
CC(C)N1C(=O)c2ccccc2NS1(=O)=O | inactive | inactive | inactive | inactive | inactive | inactive | inactive | inactive | inactive | inactive | inactive | inactive | inactive | inactive | inactive |  | inactive | inactive | inactive | inactive
CCC(C)c1ccc(O)cc1 (stereo not given) | inactive | inactive | inactive | inactive | inactive | inactive | inactive | inactive | inactive | inactive | inactive | inactive | inactive | inactive | inactive |  | inactive | inactive | inactive | 
C=C(C)C#N | inactive | inactive | inactive | inactive | inactive | inactive | inactive | inactive | inactive | inactive | inactive | inactive | inactive | inactive | inactive |  | inactive | inactive | inactive | inactive
CC(C)(Cl)Cl | inactive | inactive | inactive | inactive | inactive | inactive | inactive | inactive | inactive | inactive | inactive | inactive | inactive | inactive | inactive | inactive | inactive | inactive | inactive | 
Cc1ccc(N=C=O)cc1N=C=O | inactive | 62.7 µM (active) and 48.6 µM (active) | inactive | inactive | inactive | inactive | inactive | inactive | inactive | inactive | inactive | inactive | inactive | inactive | inactive |  | inactive | inactive | inactive | inactive
CCCCC(C#N)(Cn1cncn1)c1ccc(Cl)cc1 (stereo not given) | inactive | inactive | inactive | inactive | inactive | inactive | inactive | inactive | inactive | inactive | inactive | inactive | inactive | inactive | inactive |  | inactive | inactive | inactive | inactive
CCOC(=O)N(C)N=O | inactive | inactive | inactive | inactive | inactive | inactive | inactive | inactive | inactive | inactive | inactive | inactive | inactive | inactive | inactive |  | inactive | inactive |  | inactive
Cl/C=C/Cl | inactive | inactive | inactive | inactive | inactive | inactive | inactive | inactive | inactive | inactive | inactive | inactive | inactive | inactive | inactive |  | inactive | inactive | inactive | inactive
O=[N+]([O-])c1cccc2ccccc12 | inactive | inactive | inactive | inactive | inactive | inactive | inactive | inactive | inactive | inactive | inactive | inactive | inactive | inactive | inactive | inactive | inactive | inactive | inactive | 
COc1nc(NC(C)C)nc(NC(C)C)n1 | inactive | inactive | inactive | inactive | inactive | inactive | inactive | inactive | inactive | inactive | inactive | inactive | inactive | inactive | inactive | inactive | inactive | inactive |  | 
Clc1cccc(C(Cl)(Cl)Cl)n1 | inactive | inactive | inactive | inactive | inactive | inactive | inactive | inactive | inactive | inactive | inactive | inactive | inactive | inactive | inactive |  | inactive | inactive | inactive | inactive
CC1CN1 (stereo not given) | inactive | inactive | inactive | inactive | inactive | inactive | inactive | inactive | inactive | inactive | inactive | inactive | inactive | 3.75 µM (active) | inactive | inactive | inactive | inactive | inactive | 
COC[C@@H](NC(C)=O)C(=O)NCc1ccccc1 | inactive | inactive | inactive | inactive | inactive | inactive | inactive | inactive | inactive | inactive | inactive | inactive | inactive | inactive | inactive |  | inactive | inactive | inactive | inactive
O=C(Cl)OCc1ccccc1 | inactive | inactive | inactive | inactive | inactive | inactive | inactive | inactive | inactive | inactive | inactive | inactive | inactive | inactive | inactive | inactive |  | inactive | inactive | 
N#CCNCC#N | inactive | inactive | inactive | inactive | inactive | inactive | inactive | inactive | inactive | inactive | inactive | inactive | inactive | inactive | inactive |  | inactive | inactive | inactive | inactive
